Nrf2 activator = qHTS of Nrf2 Activators. AREc32 ARE-luciferase reporter (MCF7-derived line), luminescence, 24 h. Potency, µM (highest dose often 46.1 µM), actives largely listed as activators. hit rate 0.31% among 410,000. AID 624171, 2012; further: nearly all actives have a fitted effect of over 65% in size
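For detection, Steady-Glo was added and plates sat 30 min at RT; before that, AREc32_Fluc cells grown overnight in OPTI-MEM/5% FBS had been treated with 23 nL compound for 24 hr at 37 deg C.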
Nrf2 inh = Nrf2 qHTS screen for inhibitors | A549 ARE-Fluc reporter, luciferase luminescence, 18-24 h | hit rate 2.1% among 360,000 | Potency, µM (series often up to 46 µM), hits mostly inhibitors; further: nearly all actives have a fitted effect of over 60% in size
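A549 ARE_Fluc cells, 5000/well, 5% FBS OPTI-MEM; compounds in dose-response, 18-24 h at 37 °C/5% CO2; CellTiter-Fluor viability read (Ex 405/Em 525), then BugLite luciferase luminescence = Nrf2 activity.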
B2AR arrestin = qHTS assay of beta-arrestin-biased ligands of beta2-adrenergic receptor; Beta-2 adrenergic receptor (Homo sapiens), P07550; beta-arrestin recruitment to beta2AR, cell-based reporter; Potency, µM (top dose mostly 46.1 µM), hits mostly activators; hit rate 0.02% among 330,000; further: nearly all actives have a fitted effect of over 65% in size
Target sequence (P07550 whole entry, looked up): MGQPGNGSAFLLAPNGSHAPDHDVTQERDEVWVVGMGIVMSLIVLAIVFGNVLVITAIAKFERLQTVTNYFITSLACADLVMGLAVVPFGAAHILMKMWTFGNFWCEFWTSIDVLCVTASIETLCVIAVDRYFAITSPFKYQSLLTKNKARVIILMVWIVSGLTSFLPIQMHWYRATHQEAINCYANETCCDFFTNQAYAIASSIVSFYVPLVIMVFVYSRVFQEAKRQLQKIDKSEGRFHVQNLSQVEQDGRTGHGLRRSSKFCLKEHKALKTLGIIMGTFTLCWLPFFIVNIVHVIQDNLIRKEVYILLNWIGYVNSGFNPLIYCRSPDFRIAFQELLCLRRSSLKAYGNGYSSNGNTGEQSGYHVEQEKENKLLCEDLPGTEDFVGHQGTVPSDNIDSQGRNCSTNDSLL
miR-21 reporter = qHTS Assay for Modulators of miRNAs and/orActivators of miR-21; HeLa miR-21 FLuc reporter, luciferase, 48 h; 340,000 tested, under 10 active; AID 2288, 2010; Potency, µM (doses to about 38.3 µM), hits mostly activators;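 further: miR-21 action dims this reporter so a rising signal means less miR-21 action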
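Luminescence from a firefly luciferase reporter carrying a miR-21 binding site downstream, stably expressed under a CMV promoter in HeLa cells that make miR-21 endogenously, reports miRNA modulation after 48 h compound exposure up to approximately 40uM final.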
A549 viability = Nrf2 qHTS screen for inhibitors: counterscreen for cytotoxicity. A549 ARE-Fluc cells, CellTiter-Fluor viability, 18-24 h. Potency, µM (highest dose often 46 µM), usual class: inhibitors. hit rate 0.16% among 390,000. AID 504648, 2011
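A549 ARE-Fluc cells in 5% FBS OPTI-MEM, 5000 cells/well, rested 2 h then exposed to compounds in concentration-response for 18-24 h at 37 °C. Viability by CellTiter-Fluor fluorescence (Ex 405/Em 525) after 30 min; luciferase luminescence (BugLite, 15 min, RT) read afterwards.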
Each line names hits and unclear results; the compound was inactive in the other large screens. Only some compounds are listed: those with a hit (about 2.2% of all), similar ones and a draw of the others. The call rests on the fitted dose curve; in most records, active means well fitted curve in the direction sought with a large enough effect; inconclusive means small, poorly fitted or top-dose-only effect, or another doubt; inactive means no such curve, though single readings can be large; an effect the other way counts as inactive or inconclusive.

Cc1ccc(-c2nc3cnccn3c2Nc2ccc(C(C)C)cc2)o1	none (no result: Nrf2 activator, B2AR arrestin, miR-21 reporter)
Cc1cc(NC(=O)Nc2ccccc2Cl)no1	Nrf2 inh inconclusive
Cc1ccc(C)n1-c1nnc(N2CCCC(C(=O)NCc3ccc(F)cc3)C2)s1 (centres undefined)	none (no result: B2AR arrestin)
CCCCCCNC(=O)CNC(=S)N(Cc1cccs1)C1CCCCC1	Nrf2 inh 16µM, A549 viability inconclusive
O=C(Nc1ccccc1)N1CCN(c2cccc(C(F)(F)F)c2)CC1	Nrf2 inh 23µM
CNC(=O)c1ccc(Nc2nc(-c3ccccc3)nc3ccccc23)cc1	Nrf2 inh 23.1µM
COc1cc(OC)cc(C(=O)Nc2ccc3oc(-c4ccc(Cl)cc4)nc3c2)c1	none (no result: B2AR arrestin)
CCOC(=O)c1c(C)[nH]c(C(=O)C(C)Cl)c1C (centres undefined)	Nrf2 activator 18µM
COC(=O)c1ccccc1NC(=O)c1ccc(Cn2cc(Cl)cn2)o1	Nrf2 inh inconclusive
Cc1cccc2sc(NNC(=O)c3cc(-c4cccs4)nc4ccccc34)nc12	Nrf2 inh 23µM, A549 viability inconclusive
O=C(CSc1c2c(nc3ccccc13)CCC2)Nc1ccc(F)cc1F	Nrf2 activator inconclusive, Nrf2 inh inconclusive, A549 viability inconclusive (no result: B2AR arrestin)
COc1cccc(/C=C2\SC(=O)N(CC(=O)NC3C=CS(=O)(=O)C3)C2=O)c1 (centres undefined)	Nrf2 activator 15.8µM
Cc1cc(C(=O)CSc2nc(N)cc(=O)[nH]2)c(C)n1-c1ccc(OC(F)F)cc1	Nrf2 inh 18µM
Cc1cc(/C=C2\SC(=S)NC2=O)c(C)n1-c1cccc(O)c1	A549 viability inconclusive
CC1CC(C)CN(S(=O)(=O)c2ccc(C(=O)NCc3ccc4c(c3)OCO4)cc2)C1 (centres undefined)	Nrf2 inh 10µM
CCN(CC)S(=O)(=O)c1ccc(C)c(NC(=O)CNc2cccc(S(=O)(=O)N3CCOCC3)c2)c1	Nrf2 inh inconclusive (no result: miR-21 reporter)
O=C(O)CNC(=O)c1ccccc1NC(=O)c1ccco1	none
Cc1cc(Nc2cccc(C(F)(F)F)c2)nc2ccc(NC(=O)c3cccnc3)cc12	Nrf2 inh 21µM, miR-21 reporter inconclusive, A549 viability inconclusive (no result: B2AR arrestin)
CC(C)CC(=O)Nc1c(C(=O)N2CCN(c3ccccc3F)CC2)oc2ccccc12	Nrf2 inh 25.9µM (no result: B2AR arrestin)
CCC(C)[C@H](NC(=O)N1CCN(c2cccc(C(F)(F)F)c2)CC1)C(=O)OC (some centres undefined)	Nrf2 inh 18µM
CC1=C(C(=O)Nc2cccnc2)C(c2cccc(O)c2)n2nc(SCc3ccccc3)nc2N1 (centres undefined)	none (no result: Nrf2 inh, B2AR arrestin)
O=C(NCCc1ccccc1)c1ccc2c(c1)N(Cc1ccccc1)C(=O)c1ccccc1S2=O (centres undefined)	none (no result: B2AR arrestin)
Cc1ccc(NC(=O)CN2C(=O)C(c3ccc(F)cc3)=NC23CCCCC3)c(C)c1	miR-21 reporter inconclusive (no result: B2AR arrestin)
O=C(NCc1ccccc1)c1nc(S(=O)(=O)Cc2ccc(F)cc2)ncc1Cl	Nrf2 inh 26µM, miR-21 reporter inconclusive, A549 viability inconclusive (no result: B2AR arrestin)
CC(=O)Nc1cc[n+](C(C)C(=O)c2ccc(Cl)cc2)cc1 (centres undefined)	none
O=C(Cn1[nH]c(=O)c2ccccc2c1=O)NCCN1C(=O)S/C(=C\c2ccccc2)C1=O	Nrf2 activator 12.6µM, Nrf2 inh inconclusive (no result: miR-21 reporter)
Cc1ccc(NS(=O)(=O)c2ccc3c(c2)C(Cl)(Cl)C(=O)N3)cc1C	none (no result: Nrf2 activator, B2AR arrestin, miR-21 reporter)
Cc1ccccc1-c1noc(N)c1C#N	Nrf2 activator 18µM
CCCCn1cc(S(=O)(=O)c2ccc(C)c(C)c2)c(=O)c2cc(F)c(N(CC)CC)cc21	Nrf2 inh 25.9µM, miR-21 reporter inconclusive (no result: B2AR arrestin)
CC(C)Cn1c(CN2CCN(c3cccc(Cl)c3)CC2)nc2c1c(=O)[nH]c(=O)n2C	none (no result: B2AR arrestin)
Cc1ccc(NC(=O)c2ccc(OCc3c(C)noc3C)cc2)cc1C	Nrf2 inh 18µM, A549 viability inconclusive (no result: miR-21 reporter)
O=c1cc(C(F)(F)F)[nH]c2c(C(F)(F)F)cccc12	Nrf2 inh 18µM, A549 viability inconclusive
O=C(CC(Nc1ccc(F)cc1)C(=O)O)c1ccccc1 (centres undefined)	Nrf2 activator 20µM, Nrf2 inh inconclusive
Nc1nc(N)c(-c2cccc(C(F)(F)F)c2)c(Cc2cccc(C(F)(F)F)c2)n1	Nrf2 inh 15µM (no result: B2AR arrestin, miR-21 reporter)
COc1cccc(C(C)NC(=O)Nc2ccccc2Cl)c1 (centres undefined)	Nrf2 inh 10µM
NCc1cn(Cc2ccccc2)nc1-c1ccccc1	Nrf2 inh inconclusive (no result: Nrf2 activator, B2AR arrestin, miR-21 reporter)
Cc1ccc(NC(=O)C2CCCN(S(=O)(=O)c3ccc4c(c3)CCCC(=O)N4)C2)cc1N(C)C (centres undefined)	Nrf2 inh 16µM (no result: B2AR arrestin)
CC1CN(C(=O)N2CCC(C(=O)NCc3ccccc3F)CC2)c2cc(Cl)ccc2O1 (centres undefined)	miR-21 reporter inconclusive (no result: B2AR arrestin)
Cc1csc(NC(=O)c2ccc(Cn3nc(C)c(Br)c3C)o2)n1	Nrf2 inh 18µM
Cc1ccc(NC(=S)NNc2ncc(C(F)(F)F)cc2Cl)cc1	Nrf2 inh 23µM, miR-21 reporter inconclusive
O=C(CN1C(=O)c2cccnc2Oc2ccc(Cl)cc21)NCCCN1CCCCC1	none (no result: B2AR arrestin)
Cc1ccccc1N1CC(c2nc3ccccc3n2Cc2ccc(Br)cc2)CC1=O (centres undefined)	none (no result: B2AR arrestin)
COc1ccc2ncnc(NCC3CCCO3)c2c1-c1ccc2c(c1)OCO2 (centres undefined)	Nrf2 inh inconclusive (no result: Nrf2 activator, B2AR arrestin, miR-21 reporter)
COc1ccc2c(Sc3ccc(Cl)cc3)c(C(=O)N3CCC(C)CC3)[nH]c2c1	Nrf2 inh inconclusive (no result: B2AR arrestin)
CCN(Cc1ccccc1)S(=O)(=O)c1ccc(-c2coc(C)n2)cc1	miR-21 reporter inconclusive (no result: Nrf2 inh, B2AR arrestin)
NC(=O)c1nc(Nc2ccccc2)sc1NC(=O)c1ccccc1Br	Nrf2 activator inconclusive (no result: Nrf2 inh, B2AR arrestin)
O=C(c1noc2c1CCCCC2)N1CCN(c2cccc(C(F)(F)F)c2)CC1	Nrf2 inh inconclusive (no result: B2AR arrestin)
Cc1cccc(Nc2nc(N)c([N+](=O)[O-])c(N3CCCC(C)C3)n2)c1 (centres undefined)	Nrf2 inh 16.4µM
O=S(=O)(c1ccc(F)c(F)c1)N1CCN(CCc2ccccc2)CC1	Nrf2 inh 23µM
COc1ccc(OC2CCN(S(=O)(=O)c3ccc(F)cc3)CC2)cc1	none
COc1ccc(C2Nc3ccc(NC(C)=O)cc3C(=O)N2Cc2cccc(Cl)c2)cc1COc1ccc(NC(C)=O)cc1 (centres undefined)	Nrf2 inh inconclusive (no result: Nrf2 activator, B2AR arrestin, miR-21 reporter)
Cc1cccc(NC(=O)CN2C(=O)C(c3ccc(F)cc3)=NC23CCCCCC3)c1C	Nrf2 inh 23µM (no result: B2AR arrestin)
COc1ccc(CCn2c(C)cc(C(=O)CSc3nc(N)cc(=O)[nH]3)c2C)cc1	Nrf2 inh 18µM, miR-21 reporter inconclusive
O=[N+]([O-])c1cc(S(=O)(=O)Nc2ccccc2)ccc1Nc1ccccc1	Nrf2 inh 26µM, A549 viability inconclusive (no result: B2AR arrestin, miR-21 reporter)
CN(C)c1ccc(/C=C/c2c([N+](=O)[O-])c(=O)n(C)c(=O)n2C)cc1	A549 viability inconclusive
O=c1cc(C(F)(F)F)[nH]c2ccc(OC(F)(F)F)cc12	Nrf2 inh inconclusive, miR-21 reporter inconclusive, A549 viability inconclusive

Source: PubChem
